HSP90 inh – HSP90 inhibitors, primary screen, cell lysate, luminescence. AID 1789, 2009. inhibition, % at 5.6 µM. Rabbit reticulocyte lysate, luciferase refolding luminescence, 3 h. hit rate 0.91% among 290,000;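 active = inhibition above the screen-wide mean plus 3 SD, computed separately per campaign, cut at about 16% in these data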;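 also: inhibitors lower the luminescence because luciferase stays unfolded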
SMARCA2 activ – SMARCA2 (BRM) function activators, primary screen, cell-based, luminescence, high throughput. activation, % at 9.1 µM. MG213 cells, MMTV-luciferase reporter, dexamethasone, overnight. hit rate 1% among 370,000; in the data active = activation above about 7.8%
AI-2 QS mod – Vibrio harveyi AI-2 quorum sensing modulators, primary screen, JMH597 strain, luminescence/OD600 ratio; Vibrio harveyi JMH597 AI-2 luminescence/OD600 ratio, 9 h; active compounds read low; strain lacks LuxN and CqsS sensors; 0 = neutral-control median; activity change, % at 7.5 µM; hit rate 0.4% among 300,000; in the data active = activity change below about -75%, passing the limit was not always enough;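 also: luminescence divided by OD600 gain over 9 h not by final OD600 alone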
PG9 binder – binders of HIV-1 gp120 antibody PG9, primary screen, biochemical, TR-FRET | HIV-1 gp120 / PG9 antibody interaction | TR-FRET gp120-PG9 antibody binding | inhibition, % at 6.7 µM | hit rate 0.43% among 360,000; in the data active = inhibition above about 8.5%
HSF1 inh – HSF1 inhibitors in luciferase reporter cells, primary screen, cell-based, NIH3T3, luminescence; hit rate 0.77% among 300,000; activity change, negative = inhibition, % at 7.5 µM (by protocol); NIH3T3-HGL HSE-luciferase, MG132-induced, luminescence 8 h; active compounds read low;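 active = more than half of replicate wells show activity change below -50%, luminescence cut by over half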;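 also: luciferase reports HSF-1 transcriptional activity via heat shock element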
FXN GAA850 act – FXN promoter activators, primary screen, cell-based, luciferase luminescence, HEK293 lucGAA850. HEK293 lucGAA850 FXN promoter luciferase reporter, 24 h; percent of 10 µM SAHA response. activation, % at 6 µM. hit rate 0.56% among 360,000. AID 540364, 2011;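 active = activation above the average of all compounds screened plus 3 SD, cutoff fixed separately per campaign, cut at about 7.5% in these data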
SMARCA2 conf – SMARCA2 (BRM) function activators, confirmation, cell-based, luminescence, triplicate. MG213 cells, MMTV-luciferase with dexamethasone, overnight; MG213 cells expressing E1A, Rb sequestered; DMSO wells 0%, reference activator 100%. hit rate 30% among 3,500. shares compounds with SMARCA2 activ. activation, % at 9.1 µM. AID 652260, 2013;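 active = activation above its plate's cutoff, the mean activation of tested wells plus 3 SD, cut at about 7.9% in these data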
VP16 Luc act – GAL4-VP16 luciferase reporter activation, counter-screen for SMARCA2 (BRM) activator project, cell-based, pG5luc, luminescence, high throughput. shares compounds with SMARCA2 activ. HEK293 GAL4-VP16 pG5luc reporter; scaled: DMSO wells 0%, SAHA wells 100%. activation, % at 9.1 µM. hit rate 41% among 3,500. AID 686939, 2013;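 active = activation above the solvent-only control well mean plus 3 SD, averaged across control plates, cut at about 5.2% in these data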
A number is an active result; 0 = inactive; - = no result given. Rows were chosen to be rich in hits. Some 3.4% of all compounds tested hit in one or more screens of this group.

SMILES | HSP90 inh | SMARCA2 activ | AI-2 QS mod | PG9 binder | HSF1 inh | FXN GAA850 act | SMARCA2 conf | VP16 Luc act
O=C(Nc1ccccc1)OCCN1C(=O)CCC12CCC(c1ccc(Cl)cc1)CC2 (configuration not stated) | - | 0 | - | - | - | - | - | -
COc1ccc(NC(=O)N(C)C[C@H]2OCc3cnnn3CCCC(=O)N([C@H](C)CO)C[C@@H]2C)c(OC)c1 | - | 0 | - | 0 | - | - | - | -
CCCc1cc(C(=O)Nc2ccc(CC)cc2)no1 | 0 | 0 | 0 | 0 | 0 | 0 | - | -
O=C(CCNC(=O)c1ccccc1)NCc1ccccc1F | - | 9.4 | - | 0 | - | 0 | 0 | 0
CCOC(=O)[C@@]12CN(C(=O)OC(C)(C)C)CC=C1N(Cc1ccc(OC)cc1)C(=O)[C@H]2CC(=O)NCc1cccc(C(F)(F)F)c1 | - | 0 | - | - | - | - | - | -
Cc1ccccc1C(=O)N[C@H](C(=O)N1CCC[C@H]1C(=O)NC1CCCC1)C1CCCCC1 | - | 0 | - | 0 | - | - | - | -
Cc1ccc(NC(=O)c2cc([N+](=O)[O-])ccc2N2CCOCC2)cc1C | 0 | 8.1 | 0 | 0 | 0 | 0 | 0 | 0
O=C(NCCc1ccccc1)NC1CCCCC1 | 0 | 11 | 0 | 0 | 0 | 0 | 9.0 | 7.7
COc1ccc(Cl)cc1Cn1c(C)c(C(=O)NCc2ccc(F)cc2)sc1=O | - | 0 | - | 0 | - | 0 | - | -
CCCCCCCCN1C(=O)[C@@H](CC(=O)NCCCOC)C[C@@]2(C(=O)OC)C1=C[C@H](C(C)(C)C)O[C@@H]2C | - | 0 | - | 0 | - | - | - | -
Cc1ccc(C(=O)/C=C/c2ccc3c(c2)OCO3)o1 | 0 | 11 | 0 | 0 | 0 | 0 | 9.4 | 0
O=C(NC1CC1)c1cccc(NC(=O)C2CCCCC2)c1 | - | 8.1 | - | 0 | - | 0 | 0 | 0
O=c1c(Br)c(N2CCCCC2)cnn1-c1ccccc1 | 0 | 8.7 | 0 | 0 | 0 | 0 | 9.8 | 9.0
COc1cc(C(=O)N2CCCC(c3cc(C(=O)NCc4ccc(F)cc4)no3)C2)cc(OC)c1C (configuration not stated) | - | 0 | - | 0 | - | 0 | - | -
COc1ccccc1/C=C/C(=O)OCC(=O)Nc1ccc(Cl)cn1 | 0 | 8.9 | 0 | 0 | 0 | 0 | 11 | 0
O=C1NC2c3c(Cl)sc(Cl)c3C(=O)C2O1 (configuration not stated) | - | 15 | - | 0 | - | 0 | 9.0 | 0
CCCCn1c(=N)n(CC(=O)c2ccc(OC)cc2)c2ccccc21 | 0 | 9.4 | 0 | 0 | 0 | - | 20 | 0
Nc1cc2c3c(cccc3c1)C(=O)N(CCN1CCCC1)C2=O | 0 | 19.9 | 0 | 0 | 0 | 0 | 30.4 | 0
COc1cc(/C=C2\COC/C(=C\c3ccc(O)c(OC)c3)C2=O)ccc1O | 0 | 13 | 0 | 0 | 0 | 0 | 0 | 0
Cn1nc(C(=O)OCC(=O)NCc2ccc(Cl)cc2Cl)c2ccccc2c1=O | - | 0 | - | 0 | - | 0 | - | -
O=C(Nc1ccc2c(c1)OCO2)c1cc(Cl)ccn1 | - | 0 | - | 0 | - | 0 | - | -
COc1ccc2oc3cc(NCCN(C)C)ccc3c(=O)c2c1 | - | 21 | - | 0 | - | - | 38 | 13
CCOc1ccc(NC(=O)CSc2nccn2Cc2ccco2)cc1 | 0 | 11.0 | 0 | 0 | 0 | 0 | 0 | 0
COC(=O)Cn1c(CN2CCOCC2)nc2c1c(=O)n(C)c(=O)n2C | 0 | 8.3 | 0 | 0 | 0 | 0 | 0 | 0
Cc1ccccc1-c1nc(-c2ccc(NC(=O)c3ccc4c(c3)OCO4)cc2)no1 | 0 | 0 | 0 | 0 | 0 | 0 | - | -
Cc1cc(N2CCNC[C@H]2C)ccc1N1CCN(Cc2ccccc2)[C@H](C)C1 | - | 0 | - | 0 | - | - | - | -
